Test results as given in the supplement of paper PMC12067926.

Key:
Assay in all cases: relative growth (AUC of 72 h growth curve relative to DMSO control, dAUC) (ratio); higher = more growth (less inhibition), active = hit call of the paper
Conditions in all cases: 20 µM;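 active = growth AUC significantly below the DMSO wells by Dunnett test; inactive = the rest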
[1] = system: Aeromonas 1 (Aeromonas sp. AE235)
Summary of the method: (§1)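 Whole sediment communities and bacterial isolates from Icelandic stream sediments and Silwood Park soil were brought to carrying capacity in Luria–Bertani medium. They were then diluted 1:100 into 96-well plates with each chemical at 20 µM in 1% DMSO, and A600 was recorded every hour for 72 h. The area under each growth curve, integrated by spline, was averaged across three biological replicates. This figure, divided by the mean of the DMSO controls, gives relative growth (dAUC).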

[2] = system: Aeromonas 2 (Aeromonas sobria)
Summary of the method: as §1

[3] = system: Aeromonas 3 (Aeromonas popoffii)
Summary of the method: as §1

[4] = system: Argrobacterium 1 (Agrobacterium sp.)
Summary of the method: as §1

[5] = system: Arthrobacter 1 (Arthrobacter humicola)
Summary of the method: as §1

[6] = system: Arthrobacter 2 (Arthrobacter humicola)
Summary of the method: as §1

[7] = system: Arthrobacter 3 (Arthrobacter sp.)
Summary of the method: as §1

Community 4 = system: Community 4
Summary of the method: as §1

Community 6 = system: Community 6
Summary of the method: as §1

Community 7 = system: Community 7
Summary of the method: as §1

Community 8 = system: Community 8
Summary of the method: as §1

Community 9 = system: Community 9
Summary of the method: as §1

[8] = system: Flavobacterium 1 (Flavobacterium glaciei)
Summary of the method: as §1

[9] = system: Flavobacterium 2 (Flavobacterium succinicans)
Summary of the method: as §1

[10] = system: Hymenobacter 1 (Hymenobacter glaciei)
Summary of the method: as §1

[11] = system: Microbacterium 1 (Microbacterium arborescens)
Summary of the method: as §1

[12] = system: Neobacillus 1 (Neobacillus soli)
Summary of the method: as §1

[13] = system: Oryzobacter 1 (Oryzobacter terrae)
Summary of the method: as §1

[14] = system: Paenibacillus 1 (Paenibacillus castaneae)
Summary of the method: as §1

Measured: relative growth

CC(C)(C)[C@@H](O)[C@H](Oc1ccc(Cl)cc1)n1cncn1
inactive: [1] 1.02 | [2] 1.04 | [3] 1.03 | [4] 1.03 | [5] 1.15 | [6] 1.1 | [7] 1.02 | Community 4 1.14 | Community 6 1.12 | Community 7 0.988 | Community 8 1.02 | Community 9 1.09 | [8] 1.01 | [9] 1.02 | [10] 1.05 | [11] 0.963 | [12] 1.04 | [13] 1.02 | [14] 1.12

CCCN(CCC)C(=O)SCc1ccccc1
inactive: [1] 1.03 | [2] 1.02 | [3] 1 | [4] 1.04 | [5] 1.05 | [6] 0.932 | [7] 1.02 | Community 4 0.997 | Community 6 0.996 | Community 7 1.01 | Community 8 1.08 | Community 9 1.03 | [8] 0.979 | [9] 0.952 | [10] 1.15 | [11] 1.05 | [12] 1.02 | [13] 1.08 | [14] 1.01

N#Cc1nn(-c2c(Cl)cc(C(F)(F)F)cc2Cl)c(N)c1[S+]([O-])C(F)(F)F (configuration not stated)
inactive: [1] 0.981 | [2] 0.935 | [3] 1 | [4] 1.01 | [5] 0.911 | [6] 0.914 | [7] 0.853 | Community 4 1.07 | Community 6 1.06 | Community 7 0.995 | Community 8 1.05 | Community 9 1.04 | [8] 0.977 | [9] 1.01 | [10] 1.05 | [11] 1 | [12] 0.993 | [13] 0.998 | [14] 1.02

C[N+]1(C)CCCCC1
inactive: [1] 1.03 | [2] 1.01 | [3] 1.02 | [4] 0.994 | [5] 1.08 | [6] 0.96 | [7] 1.04 | Community 4 1.09 | Community 6 1.07 | Community 7 0.992 | Community 8 0.99 | Community 9 1.06 | [8] 1.03 | [9] 1.03 | [10] 1.08 | [11] 0.951 | [12] 1 | [13] 1.06 | [14] 1

C#CCN1C(=O)COc2cc(F)c(N3C(=O)C4=C(CCCC4)C3=O)cc21
inactive: [1] 0.987 | [2] 0.969 | [3] 0.982 | [4] 0.996 | [5] 1.03 | [6] 0.974 | [7] 0.979 | Community 4 0.951 | Community 6 0.959 | Community 7 1.07 | Community 8 1.01 | Community 9 0.923 | [8] 0.957 | [9] 0.977 | [10] 1.06 | [11] 1.04 | [12] 1.01 | [13] 1.04 | [14] 0.935

CNC(=O)c1cc(C#N)cc(C)c1NC(=O)c1cc(Br)nn1-c1ncccc1Cl
inactive: [1] 0.986 | [2] 0.95 | [3] 1.01 | [4] 1.03 | [5] 1 | [6] 0.967 | [7] 0.99 | Community 4 0.903 | Community 6 0.946 | Community 7 1.05 | Community 8 0.986 | Community 9 1.02 | [8] 1.02 | [9] 0.975 | [10] 0.978 | [11] 0.993 | [12] 0.957 | [13] 1.06 | [14] 0.915

Cc1nc(N(C)C)nc(OC(=O)N(C)C)c1C
inactive: [1] 0.991 | [2] 0.948 | [3] 0.968 | [4] 0.962 | [5] 0.924 | [6] 0.847 | [7] 0.932 | Community 4 0.871 | Community 6 0.942 | Community 7 1.12 | Community 8 0.951 | Community 9 0.938 | [8] 0.924 | [9] 0.965 | [10] 0.864 | [11] 0.988 | [12] 0.928 | [13] 0.936 | [14] 0.942

COP(=S)(OC)Oc1ccc(SC)c(C)c1
inactive: [1] 1.02 | [2] 0.974 | [3] 1.03 | [4] 1.05 | [5] 1.17 | [6] 0.942 | [7] 1.01 | Community 4 0.985 | Community 6 1.05 | Community 7 0.973 | Community 8 1 | Community 9 1.02 | [8] 0.934 | [9] 0.998 | [10] 1.01 | [11] 0.99 | [12] 0.955 | [13] 1.02 | [14] 1.02

CC(Oc1ccc(Oc2nc3ccc(Cl)cc3o2)cc1)C(=O)O (configuration not stated)
inactive: [1] 1.02 | [2] 1.01 | [3] 1.04 | [4] 1.01 | [5] 1.08 | [6] 0.93 | [7] 1.01 | Community 4 0.991 | Community 6 1.07 | Community 7 1.01 | Community 8 1.01 | Community 9 1.07 | [8] 0.971 | [9] 1.09 | [10] 1.05 | [11] 0.986 | [12] 1.05 | [13] 0.998 | [14] 1.11

O=[N+]([O-])/N=C1\NCCN1Cc1ccc(Cl)nc1
inactive: [1] 0.99 | [2] 0.99 | [3] 0.999 | [4] 0.959 | [5] 0.949 | [6] 1.06 | [7] 0.929 | Community 4 1.11 | Community 6 1.11 | Community 7 1.11 | Community 8 1.05 | Community 9 1.07 | [8] 0.997 | [9] 1.07 | [10] 1.14 | [11] 1 | [12] 1.06 | [13] 0.944 | [14] 1.15

C#CCOc1ccc(CCNC(=O)C(OCC#C)c2ccc(Cl)cc2)cc1OC (configuration not stated)
inactive: [1] 0.978 | [2] 0.985 | [3] 1 | [4] 1.05 | [5] 1.04 | [6] 0.935 | [7] 0.953 | Community 4 0.951 | Community 6 1.02 | Community 7 1 | Community 8 1.05 | Community 9 0.995 | [8] 0.963 | [9] 0.928 | [10] 1.04 | [11] 1.02 | [12] 0.98 | [13] 1.02 | [14] 0.851

CC1(C)C(C(=O)OC(C#N)c2cccc(Oc3ccccc3)c2)C1(C)C (configuration not stated)
inactive: [1] 0.986 | [2] 0.989 | [3] 1.08 | [4] 1.09 | [5] 1.1 | [6] 0.685 | [7] 0.704 | Community 4 1 | Community 6 1.03 | Community 7 1.09 | Community 8 1.02 | Community 9 1.05 | [8] 0.939 | [9] 0.946 | [10] 1.02 | [11] 1.03 | [12] 0.932 | [13] 1.14 | [14] 0.918

CC(C)N(C)S(=O)(=O)NC(=O)c1cc(-n2c(=O)cc(C(F)(F)F)n(C)c2=O)c(F)cc1Cl
inactive: [1] 0.995 | [2] 1.02 | [3] 1.01 | [4] 1.03 | [5] 1.1 | [6] 1.01 | [7] 1.07 | Community 4 1.13 | Community 6 1.03 | Community 7 1.06 | Community 8 1.08 | Community 9 1.14 | [8] 1 | [9] 0.978 | [10] 1.04 | [11] 1 | [12] 0.98 | [13] 1.02 | [14] 0.99
